Results: PubChem BioAssay (EPA / NIEHS)
Activity calls are given as the source filed them. How the source made its calls: active means hit-call score of the fitted dose curve at least 0.9, where 1 is the maximum; inactive means score below 0.9.

Experiments:
[1] = ATG_GRE_CIS: Attagene CIS-FACTORIAL HepG2 Assay for human Glucocorticoid Response Elements (GRE) (AID 2282947); conditions: HepG2 GRE cis-reporter, Attagene multiplex mRNA; actives raise or lower the signal
Summary of the method: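 Assay uses human hepatoma HepG2 cells transfected with cis-promoter reporter units, exposed 24 h. mRNA from reporters detected by RT-PCR plus capillary electrophoresis; DMSO serves as negative control and baseline.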

[2] = ATG_ISRE_CIS: Attagene CIS-FACTORIAL HepG2 Assay for human Interferon Regulatory Factor 1 (IRF1) binding to an Interferon-Stimulated Response Element (ISRE) (AID 2282948); conditions: HepG2 ISRE cis-reporter (Attagene), mRNA transcription readout; actives raise or lower the signal
Summary of the method: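 Transiently transfected HepG2 cells carrying cis-element reporter units, dosed 24 hours. Reporter mRNA quantified by RT-PCR, fluorescent primer extension, HpaI digestion and capillary electrophoresis. Bidirectional fitting relative to DMSO.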

[3] = ATG_M_32_CIS: Attagene CIS-FACTORIAL HepG2 Assay for M32 Transcription Factor (Internal Marker) (AID 2282949); conditions: HepG2 Attagene cis-factorial M32 reporter, mRNA; actives raise or lower the signal;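 further: background control marker of the multiplexed CIS panel rather than a real target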
Summary of the method: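 Following 24 h chemical exposure of HepG2 cells transiently expressing cis-promoter reporter constructs, reporter transcript levels were determined by RT-PCR with fluorescent labelling and capillary electrophoresis, then fitted bidirectionally against DMSO.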

[4] = ATG_M_06_CIS: Attagene CIS-FACTORIAL HepG2 Assay for M06 Transcription Factor (Internal Marker) (AID 2282950); conditions: HepG2 Attagene CIS-FACTORIAL M06 internal marker reporter; actives raise or lower the signal
Summary of the method: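 Steps: transfect HepG2 with multiplexed cis-element reporter constructs; dose chemical 24 h; extract RNA with DNase treatment; reverse-transcribe, PCR-amplify, 6-FAM label, HpaI digest; separate fragments by capillary electrophoresis. Activity fitted both directions versus DMSO.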

[5] = target: Hypoxia-inducible factor 1-alpha (Homo sapiens) (UniProt Q16665); assay: ATG_HIF1a_CIS: Attagene CIS-FACTORIAL HepG2 Assay for human Hypoxia Inducible Factor 1 (HIF1A) (AID 2282951); conditions: HepG2 Attagene cis-factorial HIF1a reporter transcription; actives raise or lower the signal
Hypoxia-inducible factor 1-alpha (Homo sapiens), sequence (Q16665 whole entry, looked up): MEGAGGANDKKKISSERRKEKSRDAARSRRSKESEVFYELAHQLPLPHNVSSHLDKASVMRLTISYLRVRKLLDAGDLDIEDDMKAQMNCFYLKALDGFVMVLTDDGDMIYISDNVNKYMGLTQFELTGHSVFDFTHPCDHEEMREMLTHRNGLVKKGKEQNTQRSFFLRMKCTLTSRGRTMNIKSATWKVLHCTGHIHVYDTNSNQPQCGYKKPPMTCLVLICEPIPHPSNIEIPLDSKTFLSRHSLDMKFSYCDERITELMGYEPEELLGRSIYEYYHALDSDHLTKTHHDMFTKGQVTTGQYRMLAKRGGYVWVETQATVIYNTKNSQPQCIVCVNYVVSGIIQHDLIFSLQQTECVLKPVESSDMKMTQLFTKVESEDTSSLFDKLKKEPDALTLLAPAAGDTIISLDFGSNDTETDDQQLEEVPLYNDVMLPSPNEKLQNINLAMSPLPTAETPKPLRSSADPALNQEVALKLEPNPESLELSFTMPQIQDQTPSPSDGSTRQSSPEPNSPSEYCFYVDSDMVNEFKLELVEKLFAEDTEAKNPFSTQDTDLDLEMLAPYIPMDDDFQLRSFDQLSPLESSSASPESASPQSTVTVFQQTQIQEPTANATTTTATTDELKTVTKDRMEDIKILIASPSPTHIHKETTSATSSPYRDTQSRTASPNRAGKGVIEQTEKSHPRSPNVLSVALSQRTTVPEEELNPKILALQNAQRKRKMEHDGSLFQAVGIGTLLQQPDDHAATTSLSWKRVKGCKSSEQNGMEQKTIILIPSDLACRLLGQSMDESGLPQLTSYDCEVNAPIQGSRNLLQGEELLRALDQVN
Summary of the method: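 Measures endogenous transcription-factor activity through cis-regulated reporter mRNA in HepG2. Cells dosed 24 h; transcripts quantified by RT-PCR with 6-FAM-labelled products separated by capillary electrophoresis; DMSO serves as negative control.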

[6] = target: Hepatocyte nuclear factor 6 (Homo sapiens) (UniProt Q9UBC0); assay: ATG_HNF6_CIS: Attagene CIS-FACTORIAL HepG2 Assay for human Hepatocyte Nuclear Factor 6 (HNF6) (AID 2282952); conditions: HepG2 Attagene cis-factorial HNF6 reporter transcription; actives raise or lower the signal
Hepatocyte nuclear factor 6 (Homo sapiens), sequence (Q9UBC0 whole entry, looked up): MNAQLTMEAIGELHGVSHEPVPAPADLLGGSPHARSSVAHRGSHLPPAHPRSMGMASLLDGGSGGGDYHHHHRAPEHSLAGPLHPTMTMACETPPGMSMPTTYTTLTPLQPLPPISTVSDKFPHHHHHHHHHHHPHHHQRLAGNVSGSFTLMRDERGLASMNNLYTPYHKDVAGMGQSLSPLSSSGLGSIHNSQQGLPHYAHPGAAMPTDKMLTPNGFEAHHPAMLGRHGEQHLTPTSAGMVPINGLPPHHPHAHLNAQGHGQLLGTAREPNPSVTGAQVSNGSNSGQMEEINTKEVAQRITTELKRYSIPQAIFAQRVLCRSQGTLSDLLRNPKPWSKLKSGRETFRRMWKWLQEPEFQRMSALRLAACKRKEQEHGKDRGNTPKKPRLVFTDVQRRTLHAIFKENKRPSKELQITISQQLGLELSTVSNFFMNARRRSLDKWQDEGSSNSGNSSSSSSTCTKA
Summary of the method: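 Multiplexed mRNA reporter assay in transfected HepG2; 24 h dosing; RT-PCR plus capillary electrophoresis fluorescence; DMSO-referenced bidirectional curve fitting.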

[7] = target: Heat shock factor protein 1 (Homo sapiens) (UniProt Q00613); assay: ATG_HSE_CIS: Attagene CIS-FACTORIAL HepG2 Assay for human Heat Shock Transcription Factor 1 (HSE) (AID 2282953); conditions: HepG2 HSE cis-reporter, Attagene RNA transcription; actives raise or lower the signal
Heat shock factor protein 1 (Homo sapiens), sequence (Q00613 whole entry, looked up, the tested form may be a part): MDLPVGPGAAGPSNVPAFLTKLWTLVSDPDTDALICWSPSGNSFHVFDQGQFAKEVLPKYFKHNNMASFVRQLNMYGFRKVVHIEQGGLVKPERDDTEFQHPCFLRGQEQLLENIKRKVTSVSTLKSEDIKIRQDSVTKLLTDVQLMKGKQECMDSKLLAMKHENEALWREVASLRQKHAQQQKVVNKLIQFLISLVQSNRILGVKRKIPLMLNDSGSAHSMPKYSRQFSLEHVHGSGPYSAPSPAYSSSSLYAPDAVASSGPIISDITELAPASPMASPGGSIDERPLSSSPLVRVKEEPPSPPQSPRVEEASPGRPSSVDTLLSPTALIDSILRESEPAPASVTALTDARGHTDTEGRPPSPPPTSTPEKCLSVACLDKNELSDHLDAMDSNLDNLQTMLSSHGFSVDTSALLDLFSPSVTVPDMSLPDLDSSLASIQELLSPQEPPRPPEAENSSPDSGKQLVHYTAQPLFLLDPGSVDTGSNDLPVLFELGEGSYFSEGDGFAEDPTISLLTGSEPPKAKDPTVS
Summary of the method: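 Cells were transfected with cis-element-driven reporter constructs, dosed for 24 h, then total RNA was reverse-transcribed and reporter cDNA amplified, FAM-labelled and digested with HpaI. Fragments were resolved by capillary electrophoresis; gain or loss was fitted against DMSO.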

[8] = ATG_MRE_CIS: Attagene CIS-FACTORIAL HepG2 Assay for human Metal Responsive Element (MRE) (AID 2282954); conditions: HepG2 MRE cis-reporter transcription, Attagene multiplex; actives raise or lower the signal
Summary of the method: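 After a 24 h chemical exposure, transiently transfected HepG2 cells yield RNA whose reporter sequences are amplified, FAM-labelled and sized by capillary electrophoresis. Curves are fitted bidirectionally relative to DMSO.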

[9] = ATG_PBREM_CIS: Attagene CIS-FACTORIAL HepG2 Assay for human Phenobarbital-responsive Enhancer Module (PBREM) (AID 2282955); conditions: HepG2 PBREM cis-reporter, Attagene multiplexed transcription; actives raise or lower the signal
Summary of the method: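 Fluorescence of labelled reporter cDNA fragments, resolved by capillary electrophoresis, gives mRNA induction in transfected HepG2 cells treated for 24 h; DMSO serves as negative control and baseline.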

[10] = target: Paired box protein Pax-6 (Homo sapiens) (UniProt P26367); assay: ATG_Pax6_CIS: Attagene CIS-FACTORIAL HepG2 Assay for human Paired Box 6 (PAX6) (AID 2282956); conditions: HepG2 CIS-FACTORIAL PAX6 reporter transcription, RNA readout; actives raise or lower the signal
Paired box protein Pax-6 (Homo sapiens), sequence (P26367 whole entry, looked up): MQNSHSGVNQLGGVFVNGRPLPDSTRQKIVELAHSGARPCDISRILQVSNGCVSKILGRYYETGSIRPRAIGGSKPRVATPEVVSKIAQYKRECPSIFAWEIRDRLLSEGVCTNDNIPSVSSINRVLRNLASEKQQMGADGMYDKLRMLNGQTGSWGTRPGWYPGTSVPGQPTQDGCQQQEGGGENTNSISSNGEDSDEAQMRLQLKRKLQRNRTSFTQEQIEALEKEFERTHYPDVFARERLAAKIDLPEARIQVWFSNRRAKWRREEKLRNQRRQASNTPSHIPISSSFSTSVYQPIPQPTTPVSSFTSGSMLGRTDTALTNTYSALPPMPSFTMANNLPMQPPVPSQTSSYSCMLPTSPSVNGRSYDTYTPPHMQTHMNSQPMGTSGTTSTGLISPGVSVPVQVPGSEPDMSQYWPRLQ
Summary of the method: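 HepG2 cells transiently transfected with cis-promoter-driven multiplexed reporter units sensing endogenous transcription factor activity; 24 h chemical exposure. Reporter mRNA quantified by RT-PCR, 6-FAM labelling, HpaI digestion and capillary electrophoresis; bidirectional fit versus DMSO baseline.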

[11] = ATG_PPRE_CIS: Attagene CIS-FACTORIAL HepG2 Assay for human Peroxisome Proliferator-activated Response Element (PPRE) (AID 2282958); conditions: HepG2 PPRE cis-element reporter, Attagene transcription factor profiling; actives raise or lower the signal
Summary of the method: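 Cells are first transfected transiently with the multiplexed reporter library, then dosed for 24 h. Total RNA is reverse-transcribed, amplified, fluorescently end-labeled and HpaI-cut before capillary electrophoresis; activity is fitted bidirectionally against DMSO controls.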

[12] = ATG_RORE_CIS: Attagene CIS-FACTORIAL HepG2 Assay for human RAR-related Orphan Receptor Element (RORE) (AID 2282959); conditions: HepG2 Attagene cis-factorial RORE reporter, mRNA; actives raise or lower the signal
Summary of the method: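 Cells were HepG2 carrying transfected cis-regulated reporter constructs, dosed for 24 hours. Total RNA was reverse-transcribed and reporter cDNA amplified, fluorescently labeled and sized by capillary electrophoresis. Activity was fitted bidirectionally relative to DMSO.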

[13] = ATG_Sox_CIS: Attagene CIS-FACTORIAL HepG2 Assay for human SRY-box transcription factor (SOX) (AID 2282960); conditions: HepG2 Attagene cis-factorial SOX reporter, mRNA; actives raise or lower the signal
Summary of the method: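 Transient MRTU transfection of HepG2; 24 h compound incubation; TriZol RNA, oligo(dT) RT, PCR, 6-FAM primer extension, HpaI cut, CE. Bidirectional fit, DMSO = baseline.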

[14] = target: Transcription factor Sp1 (Homo sapiens) (UniProt P08047); assay: ATG_Sp1_CIS: Attagene CIS-FACTORIAL HepG2 Assay for human Specificity Protein 1 (Sp1) (AID 2282961); conditions: HepG2 Sp1 cis-reporter transcription, actives raise or lower the signal
Transcription factor Sp1 (Homo sapiens), sequence (P08047 whole entry, looked up): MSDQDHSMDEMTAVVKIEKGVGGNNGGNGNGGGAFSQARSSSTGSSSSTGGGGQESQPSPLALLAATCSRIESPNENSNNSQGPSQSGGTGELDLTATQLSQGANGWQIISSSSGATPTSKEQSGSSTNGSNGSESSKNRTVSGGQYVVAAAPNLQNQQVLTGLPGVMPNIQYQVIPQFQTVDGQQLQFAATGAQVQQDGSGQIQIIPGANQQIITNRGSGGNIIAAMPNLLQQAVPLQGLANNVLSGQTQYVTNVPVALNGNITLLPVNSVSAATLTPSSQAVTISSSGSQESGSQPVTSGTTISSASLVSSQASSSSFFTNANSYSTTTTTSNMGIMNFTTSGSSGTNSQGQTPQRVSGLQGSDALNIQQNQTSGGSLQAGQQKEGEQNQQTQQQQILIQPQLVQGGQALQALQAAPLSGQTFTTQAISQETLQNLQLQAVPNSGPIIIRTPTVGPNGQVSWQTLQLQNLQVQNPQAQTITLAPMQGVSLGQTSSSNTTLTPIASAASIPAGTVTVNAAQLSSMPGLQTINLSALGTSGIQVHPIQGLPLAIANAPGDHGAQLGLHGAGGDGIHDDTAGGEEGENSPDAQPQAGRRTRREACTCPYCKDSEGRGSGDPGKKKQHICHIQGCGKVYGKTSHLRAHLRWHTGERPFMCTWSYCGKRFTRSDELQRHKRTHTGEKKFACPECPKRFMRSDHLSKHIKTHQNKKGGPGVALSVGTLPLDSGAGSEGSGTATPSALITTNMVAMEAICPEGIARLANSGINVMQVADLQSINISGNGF
Summary of the method: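 Endogenous Sp1 activity was gauged in human liver HepG2 cells bearing transfected reporter units under a cis-regulating promoter. After 24 h dosing, reporter mRNA was quantified by RT-PCR with capillary electrophoresis, and activity fitted bidirectionally versus DMSO.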

[15] = target: Signal transducer and activator of transcription 3 (Homo sapiens) (UniProt P40763); assay: ATG_STAT3_CIS: Attagene CIS-FACTORIAL HepG2 Assay for human Signal Transducer and Activator of Transcription 3 (STAT3) (AID 2282963); conditions: HepG2, Attagene cis-factorial STAT3 reporter transcription; actives raise or lower the signal
Signal transducer and activator of transcription 3 (Homo sapiens), sequence (P40763 whole entry, looked up): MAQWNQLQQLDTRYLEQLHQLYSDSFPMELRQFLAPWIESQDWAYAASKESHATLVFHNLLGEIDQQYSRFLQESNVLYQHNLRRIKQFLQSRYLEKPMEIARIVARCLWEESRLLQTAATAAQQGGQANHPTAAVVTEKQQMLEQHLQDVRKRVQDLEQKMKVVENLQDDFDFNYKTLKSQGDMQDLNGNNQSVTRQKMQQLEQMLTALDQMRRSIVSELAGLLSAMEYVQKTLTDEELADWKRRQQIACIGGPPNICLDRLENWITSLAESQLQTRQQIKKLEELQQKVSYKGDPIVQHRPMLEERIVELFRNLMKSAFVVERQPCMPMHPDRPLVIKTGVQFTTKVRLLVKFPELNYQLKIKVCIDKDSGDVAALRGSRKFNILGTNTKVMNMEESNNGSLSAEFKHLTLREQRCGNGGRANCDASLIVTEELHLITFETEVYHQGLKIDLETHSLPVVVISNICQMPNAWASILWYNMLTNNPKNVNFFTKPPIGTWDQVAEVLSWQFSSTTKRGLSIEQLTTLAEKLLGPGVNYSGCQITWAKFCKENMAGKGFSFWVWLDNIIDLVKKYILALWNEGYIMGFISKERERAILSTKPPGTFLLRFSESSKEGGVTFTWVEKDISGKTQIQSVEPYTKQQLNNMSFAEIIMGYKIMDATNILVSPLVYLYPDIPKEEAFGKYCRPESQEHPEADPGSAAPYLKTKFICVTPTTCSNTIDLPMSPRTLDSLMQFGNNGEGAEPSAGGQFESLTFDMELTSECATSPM
Summary of the method: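 After a 24 h compound incubation, total RNA from MRTU-transfected HepG2 cells was converted to cDNA and reporter sequences PCR-amplified, labelled and profiled by capillary electrophoresis. Gain and loss of signal were referenced to DMSO.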

[16] = ATG_TA_CIS: Attagene CIS-FACTORIAL HepG2 Assay for human TA Basal Promoter (AID 2282964); conditions: HepG2 Attagene CIS-factorial TA basal promoter reporter; actives raise or lower the signal
Summary of the method: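 Steps: transfect HepG2 with MRTUs; dose 24 h; isolate RNA, DNase-treat, reverse-transcribe; PCR and FAM-label reporter cDNA; digest with HpaI 2h at 37 C; run capillary electrophoresis. Activity fitted both directions against DMSO.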

[17] = ATG_TCF_b_cat_CIS: Attagene CIS-FACTORIAL HepG2 Assay for human T-Cell-Factor with beta-catenin (TCF/b-cat) (AID 2282965); conditions: HepG2 TCF/beta-catenin cis-reporter transcription, actives raise or lower the signal
Summary of the method: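 Measured: reporter mRNA in HepG2 transiently transfected with cis-promoter reporter units, 24 h after chemical addition. Fitting was bidirectional, DMSO as negative control.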

[18] = ATG_SREBP_CIS: Attagene CIS-FACTORIAL HepG2 Assay for human Sterol Regulatory Element Binding (SREBP) (AID 2282962); conditions: HepG2 Attagene cis-factorial SREBP reporter, mRNA; actives raise or lower the signal
Summary of the method: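 HepG2 cells transiently transfected with multiplexed cis-promoter reporter units sensing endogenous transcription factors; reporter mRNA measured 24 h after dosing by RT-PCR, 6-FAM labeling, HpaI digestion and capillary electrophoresis. Bidirectional fit versus DMSO.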

[19] = ATG_PXRE_CIS: Attagene CIS-FACTORIAL HepG2 Assay for human Pregnane X Receptor Element (PXRE) (AID 2282957); conditions: HepG2 Attagene CIS-FACTORIAL PXRE reporter, mRNA; actives raise or lower the signal
Summary of the method: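 Cells: HepG2, transiently transfected reporter units under cis promoter control. Exposure: 24 h. Detection: reporter mRNA via RT-PCR/CE fluorescence; bidirectional fitting, DMSO-referenced.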

Measured: AC50

O=C(O)c1ccc(C(=O)O)cc1
not listed: [18] | [19]
inactive: all other assays above

CC(C=O)Cc1ccc(C(C)C)cc1 (centres undefined)
not listed: [12] | [19]
inactive: all other assays above

Cc1ccc(C(=O)c2cc(O)c(O)c([N+](=O)[O-])c2)cc1
active: [5] 27.4 µM | [8] 130 µM | [19] 27.5 µM
not listed: [11]
inactive: all other assays above

CCCCc1ccc(N)cc1
not listed: [11] | [13] | [17]
inactive: all other assays above

NC(=O)Nc1ccc(Cl)cc1
not listed: [12]
inactive: all other assays above

C=CC(C)(CCC=C(C)C)OC=O (centres undefined)
active: [19] 24.8 µM
not listed: [12] | [18]
inactive: all other assays above

c1ccc2[nH]ccc2c1
active: [19] 29.9 µM
not listed: [9]
inactive: all other assays above

CCCCCCC#CC(=O)OC
not listed: [13] | [19]
inactive: all other assays above

CC(C)(C)NC(N)=O
not listed: [15]
inactive: all other assays above

CCCCCCCCC
not listed: [15]
inactive: all other assays above

CCc1ccc(C=O)cc1
not listed: [16] | [19]
inactive: all other assays above

CCCCCCCCCC=O
active: [5] 19.8 µM | [11] 46.1 µM
not listed: [9] | [13] | [16]
inactive: all other assays above

O=C(Cl)c1cccc(C(=O)Cl)c1
active: [19] 27.5 µM
not listed: [15]
inactive: all other assays above

CCCCC[Si](OCC)(OCC)OCC
active: [19] 7.23 µM
not listed: [9]
inactive: all other assays above

Cc1ccc(C(=O)O)o1
not listed: [15] | [17]
inactive: all other assays above

COCCOCCOCCOCCOCCO
inactive: all assays above
